In the library only some 2.2% were active in any assay of this set; here they are far more common.
M18AAP inhibitor: blocks P. falciparum M18 aspartyl aminopeptidase; recombinant PfM18AAP, H-Glu-NHMec fluorogenic cleavage; inhibition, % at 7.35 µM; 1.2% of 290,000 active; AID 1822;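 active means inhibition above the campaign mean inhibition over all tested compounds plus 3 SD, cut at about 28% in these data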;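 further: 0% = plate median of test compound wells and 100% = 2 mM ZnCl2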
NPR1 activator: GC-A (human) enzyme activation | activation, % at 10 µM | 0.14% of 370,000 active | AID 1671463 | HEK293 GC-A cells, cGMP TR-FRET, EC30 ANP; 0% at EC30 ANP, 100% saturating ANP | P16066; in the data active means activation above about 40%
GC-B act: GC-B (human) receptor activation. P20594. HEK293-GC-B cells, CNP EC30, cGMP TR-FRET; 0% at EC30 CNP, 100% saturating CNP. activation, % at 10 µM. 0.11% of 370,000 active. AID 1920062;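 active means activation at 10 µM reaching about 35% in either raw or pattern-adjusted values, limit read from the data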
Target sequence (P20594 whole entry, looked up): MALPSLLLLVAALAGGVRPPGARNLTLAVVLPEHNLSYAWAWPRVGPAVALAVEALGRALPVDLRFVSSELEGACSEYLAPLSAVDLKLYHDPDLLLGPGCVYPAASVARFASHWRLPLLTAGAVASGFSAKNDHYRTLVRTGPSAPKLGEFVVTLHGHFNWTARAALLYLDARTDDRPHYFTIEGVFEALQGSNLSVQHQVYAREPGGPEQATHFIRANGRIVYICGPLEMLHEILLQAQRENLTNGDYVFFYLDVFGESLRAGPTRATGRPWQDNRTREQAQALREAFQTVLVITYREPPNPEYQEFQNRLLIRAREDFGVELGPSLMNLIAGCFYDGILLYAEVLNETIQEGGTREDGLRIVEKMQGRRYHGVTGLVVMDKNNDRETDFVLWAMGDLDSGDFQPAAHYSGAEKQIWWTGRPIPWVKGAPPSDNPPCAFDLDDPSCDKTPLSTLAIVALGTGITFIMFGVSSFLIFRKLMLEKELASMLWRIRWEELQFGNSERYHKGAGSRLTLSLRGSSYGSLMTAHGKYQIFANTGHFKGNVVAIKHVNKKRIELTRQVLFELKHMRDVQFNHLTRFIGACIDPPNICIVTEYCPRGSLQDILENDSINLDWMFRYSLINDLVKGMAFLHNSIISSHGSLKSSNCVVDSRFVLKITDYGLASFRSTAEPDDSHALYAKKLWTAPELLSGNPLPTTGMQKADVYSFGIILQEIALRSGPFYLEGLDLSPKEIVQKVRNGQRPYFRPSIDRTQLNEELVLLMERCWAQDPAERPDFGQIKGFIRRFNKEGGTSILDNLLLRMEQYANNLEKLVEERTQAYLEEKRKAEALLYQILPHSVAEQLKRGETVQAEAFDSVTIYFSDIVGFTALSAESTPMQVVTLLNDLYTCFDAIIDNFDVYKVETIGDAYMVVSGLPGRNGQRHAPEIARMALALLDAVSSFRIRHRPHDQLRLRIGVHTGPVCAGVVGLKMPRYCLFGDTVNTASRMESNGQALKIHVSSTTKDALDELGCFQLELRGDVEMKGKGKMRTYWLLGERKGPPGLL
PLCb3 inh: blocks human PLC-beta3 enzyme activity; Purified PLC-beta3, fluorogenic substrate, fluorescence; inhibition, % at 12.2 µM; 0.18% of 370,000 active; AID 720704; in the data active means inhibition above about 11%;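 further: 0% = median of compound wells on plate and 100% = full blocker control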
Rce1 inh: inhibitors of yeast Ras-converting enzyme; Q03530; yeast membranes, quenched prenylated peptide cleavage fluorescence; calls only; 0.27% of 290,000 active;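 active means fall in fluorescence gain of 50% or more versus controls, with final raw signal at or below 3038400; inconclusive means same 50% fall but final raw signal above 3038400; inactive means fall in fluorescence gain under 50%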;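 further: plate controls were neutral control wells for no effect and wells lacking membranes for full effect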
PLCg1 inh: inhibitors of human phospholipase C gamma1. inhibition, % at 12.2 µM. 0.84% of 370,000 active. P19174. purified PLC-gamma1, fluorogenic substrate, fluorescence; in the data active means inhibition above about 9.5%
Active calls of the source: *.

What do the screens show for `COC(=O)c1c(NC(C)=O)sc(C(=O)N2CCOCC2)c1C`?
M18AAP inhibitor: -14; NPR1 activator: -6; GC-B act: 2; PLCb3 inh: -6; Rce1 inh: inactive; PLCg1 inh: -1

Results for Cc1cc(Cl)ccc1OCC(=O)N1CC(C)CC(C)C1 (stereo not given) ?
M18AAP inhibitor: 2; NPR1 activator: 2; GC-B act: -2; PLCb3 inh: 3; Rce1 inh: inactive; PLCg1 inh: 0

What do the screens show for `COc1ccc(C2C=C(c3ccc(Br)s3)Nc3ncnn32)cc1OC` (stereo not given)?
M18AAP inhibitor: 36*; Rce1 inh: inactive

Results for COC(=O)[C@]12C[C@H](CC(=O)NCc3cccc(C(F)(F)F)c3)C(=O)N(CCC3=CCCCC3)C1=C[C@H](C(C)C)O[C@@H]2C1CC1 ?
NPR1 activator: -3; GC-B act: 2; PLCb3 inh: 2; PLCg1 inh: 2

How did COc1ccc(Cn2ccc3ccc(-c4ccc5ccn(Cc6ccc(OC)cc6)c5c4)cc32)cc1 do in these assays?
NPR1 activator: 3; GC-B act: 0; PLCb3 inh: -100; PLCg1 inh: -69

Results for O=C(N=C1N=C2C=CC(Br)=CN2Cc2ccccc21)c1ccc([N+](=O)[O-])cc1[N+](=O)[O-] ?
M18AAP inhibitor: 2; NPR1 activator: 0; GC-B act: -9; PLCb3 inh: 11*; Rce1 inh: inactive; PLCg1 inh: 13*

Results for COc1ccc(-c2[nH]ncc2N=Nc2cc(C)cc(C)c2)cc1 ?
M18AAP inhibitor: 6; NPR1 activator: -1; GC-B act: 55*; PLCb3 inh: 2; Rce1 inh: inactive; PLCg1 inh: 5

How did Cc1ccc(-c2nc3ccccc3nc2NN)cc1 do in these assays?
M18AAP inhibitor: 31*; NPR1 activator: -5; GC-B act: -8; PLCb3 inh: -72; Rce1 inh: inactive; PLCg1 inh: -52

How did Cc1ccc2nc3sc(C(=O)N4CCN(C)CC4)cc3cc2c1 do in these assays?
NPR1 activator: 4; GC-B act: -7; PLCb3 inh: -17; PLCg1 inh: -14

Results for CCOc1cc(/C=C2/C(=O)ON=C2C)ccc1OCc1ccccc1F ?
M18AAP inhibitor: 0; NPR1 activator: 43*; GC-B act: 40*; PLCb3 inh: -4; Rce1 inh: inactive; PLCg1 inh: 1

What do the screens show for `COC(=O)C[C@H]1CC[C@H]2[C@H](COc3ccc(NC(=O)c4cccs4)cc3C(=O)N2C)O1`?
NPR1 activator: 3; GC-B act: 4; PLCb3 inh: 5; PLCg1 inh: 5

How did COC(=O)c1cccc(NC(=O)c2ccc[n+]([O-])c2)c1 do in these assays?
M18AAP inhibitor: -5; NPR1 activator: 1; GC-B act: -6; PLCb3 inh: 0; Rce1 inh: inactive; PLCg1 inh: 11*

What do the screens show for `CCOC(=O)[C@]12CCCCC/C=C\1N(CCc1ccc(Cl)cc1)C(=O)[C@H]2CC(=O)N1CCC(c2ccccc2)CC1`?
NPR1 activator: 0; GC-B act: -6; PLCb3 inh: -2; PLCg1 inh: -1

How did Cc1cc(C)c2nc(NNC(=O)c3ccc(S(=O)(=O)N4CC(C)CC(C)C4)cc3)sc2c1 (stereo not given) do in these assays?
M18AAP inhibitor: 29*; NPR1 activator: -5; GC-B act: -6; PLCb3 inh: -94; Rce1 inh: inactive; PLCg1 inh: -89

What do the screens show for `CCCC[C@@H]1C(=O)N2N=Cc3cc(C)c(C)cc3[C@H]2N2N=Cc3cc(C)c(C)cc3[C@@H]12`?
NPR1 activator: -4; GC-B act: 8; PLCb3 inh: -10; PLCg1 inh: 0

Results for COc1ccc(Nc2c(-c3ccc(C)cc3)nc3cnccn23)cc1 ?
M18AAP inhibitor: 5; NPR1 activator: 46*; GC-B act: 48*; PLCb3 inh: -69; Rce1 inh: inactive; PLCg1 inh: -37

How did Cc1ccc(C2CC(=O)N3CN(Cc4ccco4)CSC3=C2C#N)cc1 (stereo not given) do in these assays?
M18AAP inhibitor: 31*; NPR1 activator: 5; GC-B act: 7; PLCb3 inh: -10; Rce1 inh: inactive; PLCg1 inh: -9

How did CC(NC(=O)c1cc2cc([N+](=O)[O-])ccc2oc1=O)C1CCCO1 (stereo not given) do in these assays?
M18AAP inhibitor: 4; NPR1 activator: -1; GC-B act: -6; PLCb3 inh: -4; Rce1 inh: inactive; PLCg1 inh: 3

How did COc1cc(-n2c3nc4ccccc4nc3c3c(=O)n(Cc4ccco4)cnc32)cc(OC)c1OC do in these assays?
M18AAP inhibitor: 8

How did COc1cc(CNC(=O)CCCC(=O)c2ccccc2)cc(OC)c1OC do in these assays?
M18AAP inhibitor: -7; NPR1 activator: -6; GC-B act: 3; PLCb3 inh: -1; Rce1 inh: inactive; PLCg1 inh: 9.9*

What do the screens show for `COc1ccc(C(CCNCc2ccc(OC(C)C)cc2)c2ccccc2OC)cc1` (stereo not given)?
M18AAP inhibitor: -3; NPR1 activator: -48; GC-B act: -15; PLCb3 inh: 5; Rce1 inh: inactive; PLCg1 inh: 6

What do the screens show for `Oc1ccc(/C=N/N2CCOCC2)c(O)c1O`?
M18AAP inhibitor: 34*; NPR1 activator: -7; GC-B act: 11; PLCb3 inh: -9; Rce1 inh: inactive; PLCg1 inh: -1

Results for COc1ccc(S(=O)(=O)N(CC(=O)NC(C)C)Cc2ccccc2)cc1 ?
M18AAP inhibitor: -4; NPR1 activator: -8; GC-B act: 0; PLCb3 inh: 0; Rce1 inh: inactive; PLCg1 inh: -2

How did c1ccc(-n2nnnc2SCc2cn3cccnc3n2)cc1 do in these assays?
M18AAP inhibitor: -4; NPR1 activator: 2; GC-B act: 5; PLCb3 inh: -193; Rce1 inh: active; PLCg1 inh: -125

What do the screens show for `O=C(Nn1cnnc1)c1ccccc1F`?
M18AAP inhibitor: 25; NPR1 activator: 2; GC-B act: -2; PLCb3 inh: -6; Rce1 inh: inactive; PLCg1 inh: 1

Results for CCOC(=O)C1CCN(C(=O)c2ccc3c(=O)n4nc(Nc5ccccc5)sc4nc3c2)CC1 ?
NPR1 activator: 34; GC-B act: 40*; PLCb3 inh: -4; PLCg1 inh: 2

How did COC(=O)[C@]12C[C@H](CC(=O)NCCC(C)C)C(=O)N(Cc3ccco3)C1=C[C@H](C(C)(C)C)O[C@@H]2C do in these assays?
NPR1 activator: -29; GC-B act: -25; PLCb3 inh: 1; PLCg1 inh: -4

Results for CC1Oc2ccccc2N(CC(=O)Nc2ccc3c(c2)OCO3)C1=O (stereo not given) ?
M18AAP inhibitor: 2; NPR1 activator: -1; GC-B act: 0; PLCb3 inh: 6; Rce1 inh: inactive; PLCg1 inh: 5

Results for Cc1cccc(Nc2ccccc2C(=O)OCC(=O)N(C)C2CCS(=O)(=O)C2)c1C (stereo not given) ?
M18AAP inhibitor: 2; NPR1 activator: 9; GC-B act: 3; PLCb3 inh: -11; Rce1 inh: active; PLCg1 inh: -8
